Results taken from PubChem BioAssay (NCI).
About 83,000 compounds went through this panel and 20% of them were active in at least one assay; those are over-represented in the sample as a whole.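 Single-dose data. Exposure time 48 hours. Values below 10 considered active.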 Values without a mark were called inactive. Active and inactive are the calls of the source.

System: RXF 393 renal
Assay: NCI-60 one-dose screen, 48 h (100 = growth as untreated, 0 = no growth, -100 = all killed)
Conditions: 10 µM unless noted

SMILES | growth
CC[C@]12C=CCN3CC[C@@]4(c5ccc(OC)cc5N(C)[C@H]4[C@@](O)(C(=O)OC)[C@@H]1OC(=O)CCC[P+](c1ccccc1)(c1ccccc1)c1ccccc1)[C@@H]32 | 28.9%
Oc1c(CN2CCC(N3CCCCC3)CC2)cc(Cc2cc(CN3CCC(N4CCCCC4)CC3)c(O)c3ncccc23)c2cccnc12 | 57.5%
Nc1c(C(=O)Nc2cccc(Cl)c2)sc2nc3c(cc12)CCCC3 | 103%
C=C(c1ccc(OC)c(/C=C/C(=O)c2ccc3c(c2)OCO3)c1)c1cc(OC)c(OC)c(OC)c1 | 3.52% (active)
CCCCCN(CCCCC)CC(O)c1cc(C)c2ccc3cc(C(C)C)ccc3c2c1 (stereo not given) | -88.2% (active)
O=C1/C=C/[C@@H](O)[C@@H]2C[C@@H](O)C[C@H]2/C=C/CCC[C@H](CCO)O1 | -7.43% (active)
CC(=O)/C(=C/c1ccc([N+](=O)[O-])cc1)C(=O)c1ccccc1 | 74.2%
CC1(C)CC[C@]23CC[C@]4(C)[C@H](CC[C@@H]5[C@@]6(C)C/C(=C/c7ccncc7)C(=O)C(C)(C)[C@@H]6CC[C@]54C)[C@H]2[C@H]1OC3 | 88.4%
CCCCCCCC/C=C\CCCCCCCCOc1ccc(CC(=O)NCC[N+]2(C)CCOCC2)cc1 | -38.6% (active)
O=C(NNc1cnccn1)c1nc2cc(F)ccc2n2cccc12 | 9.53% (active)
O=C(C1=Cc2cc3ccccc3n2Cc2cnnn21)c1ccc(O)cc1 | 59%

System: SF-268 CNS
Assay: as above
Conditions: 10 µM unless noted

SMILES | growth
CCOC(=O)CC1CSC(Nc2ccccc2)=N1 (stereo not given) | 98.7%
O=S(=O)(Nc1cc(Sc2cccc3cccnc23)c(O)c2ccccc12)c1ccccc1 | 8.28% (active)
COc1ccc(C(=O)c2cc3c(N)c(C(=O)Nc4ccccc4)sc3nc2C)cc1 | 51.4%
N=c1c(S(=O)(=O)c2ccccc2)cc2c(=O)n3ccccc3nc2n1CC1CCCO1 (stereo not given) | 100%
CC(C)(C)c1cc(Cl)c(O)c(CNCCO)c1 | 106%
CCN(CC)CCN1C(=O)c2c(c(C)c3c(oc4ccc(O)cc43)c2C)C1=O | 37.1%
Fc1cccc(-c2ccc3c(c2)C2(CCNCC2)CN3)c1 | 98.8%
C=CC(=O)Nc1ccc(Oc2nccc(Nc3nnc(-c4ccc(C)cc4)s3)n2)cc1 | 77.6%
NC1(CO)COC(c2ccccc2)OC1 (stereo not given) | 110%
CCNc1ccc(-c2nc3ccccc3n3cccc23)cc1 | 83.9%
CC[N+]1(CC)CC[N+]2(CCCC(C)CC2)CC1 (stereo not given) | 108%
N=C(N)c1ccc(-c2ccc(-c3ccccc3)s2)cc1 | 76.4%
O=C(CSc1nc(-c2ccccc2)cc(=O)[nH]1)Nc1nc(-c2ccccc2)cs1 | 93.8%
Cc1nnc(-c2ccc3c(c2)nc(/C=C/c2ccccc2)n3C2CCCCC2)o1 | 86.5%
O=S(=O)(NCCNc1nccc(-c2c(-c3ccc(F)c(O)c3)nc3sccn23)n1)c1ccc(F)cc1 | 37.3%
CCN(CC)CCCN1C(=O)c2c(c(C)c3c(oc4ccc(O)cc43)c2C)C1=O | 66%
CCCCCCCCCCCCCCCCCC1=NC(C)(C)CN1CC(C)O (stereo not given) | 14.6%
C#CC#CC#CC#CC#CC#CC#CC#CCC1OC[C@H](COC(=O)O[C@@H](C(=O)O[C@H]2C[C@@]3(O)[C@@H](OC(=O)c4ccccc4)[C@@H]4[C@]5(OC(C)=O)CO[C@@H]5C[C@H](O)[C@@]4(C)C(=O)[C@H](OC(C)=O)C(=C2C)C3(C)C)[C@@H](NC(=O)c2ccccc2)c2ccccc2)O1 (stereo not given in full) | 45.9%
Cc1ccc(Cl)cc1NC(=O)c1sc2nc3c(cc2c1N)C(=O)CCC3 | 74.9%
CC(=O)Oc1ccc(OC(C)=O)c2ccccc12 | 87.5%

SMILES | growth
O=C(NNC(=O)c1nc2cc(F)ccc2n2cccc12)c1cnccn1 | 34.8%
C[C@H](C(=O)N(CCc1ccc(Cl)c(Cl)c1)Cc1cncs1)[C@@H]1CC[C@H](C[C@H](C)n2cc(CN3CCC(c4ccc(Cl)cc4)CC3)nn2)O1 | 102%
O=C(CC(=O)Nc1cccc(C(=O)O)c1)Nc1cccc(C(=O)O)c1 | 104%
C=C1CC[C@@H]2C(C)(C)[C@@H](O)CC[C@@]2(C)[C@@H]1COc1ccc2ccc(=O)oc2c1 | 78%
CCS/C(Nc1ccccc1)=C(\C#N)C(=O)Nc1ccc(OC)cc1 | 39.1%
Nc1nc(NC(=O)Nc2ccc(C(=O)O)cc2)nn1-c1ccc(S(N)(=O)=O)cc1 | 95.1%
N#Cc1c(-c2ccccc2)nc(SCc2nnc(-c3ccc(Cl)cc3)o2)[nH]c1=O | 100%
CCN(CC)c1ccc(/C=N/NC(=O)Cc2ccc(Nc3ccnc(C(F)(F)F)c3)cc2)c(O)c1 | 18%
CC[C@]12C=CCN3CC[C@@]4(c5ccc(OC)cc5N(C)[C@H]4[C@@](O)(C(=O)OC)[C@@H]1OC(=O)CCC[P+](c1ccccc1)(c1ccccc1)c1ccccc1)[C@@H]32 | 19.2%
Oc1c(CN2CCC(N3CCCCC3)CC2)cc(Cc2cc(CN3CCC(N4CCCCC4)CC3)c(O)c3ncccc23)c2cccnc12 | 27.9%
Nc1c(C(=O)Nc2cccc(Cl)c2)sc2nc3c(cc12)CCCC3 | 102%
C=C(c1ccc(OC)c(/C=C/C(=O)c2ccc3c(c2)OCO3)c1)c1cc(OC)c(OC)c(OC)c1 | 19.3%
CCCCCN(CCCCC)CC(O)c1cc(C)c2ccc3cc(C(C)C)ccc3c2c1 (stereo not given) | -61.7% (active)
O=C1/C=C/[C@@H](O)[C@@H]2C[C@@H](O)C[C@H]2/C=C/CCC[C@H](CCO)O1 | 12.4%
CC(=O)/C(=C/c1ccc([N+](=O)[O-])cc1)C(=O)c1ccccc1 | 76.1%
CC1(C)CC[C@]23CC[C@]4(C)[C@H](CC[C@@H]5[C@@]6(C)C/C(=C/c7ccncc7)C(=O)C(C)(C)[C@@H]6CC[C@]54C)[C@H]2[C@H]1OC3 | 78.1%
CCCCCCCC/C=C\CCCCCCCCOc1ccc(CC(=O)NCC[N+]2(C)CCOCC2)cc1 | 70.2%
O=C(NNc1cnccn1)c1nc2cc(F)ccc2n2cccc12 | 26%
O=C(C1=Cc2cc3ccccc3n2Cc2cnnn21)c1ccc(O)cc1 | 71.9%
